{
  "source": "PubChem BioAssay AID1259313",
  "about": "(Sanford-Burnham Center for Chemical Genomics, 2017)",
  "note": "In all, about 340,000 compounds went through this assay and about 8,500 (2.5%) were called active.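 Rule for the calls: active = melting temperature shift of at least 10% of the positive control shift, at one fixed dose; inactive = the rest.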 This excerpt belongs to a sample that is enriched for actives.",
  "data": [
    {"system": "Glutamate receptor ionotropic, NMDA 3A (GRIN3A) ligand-binding domain", "assay": "binders of NR3A ligand-binding domain, primary screen, biophysical, differential scanning fluorimetry, uHTS (AID 1259313)", "conditions": "NR3A LBD differential scanning fluorimetry, at 25 µM, active compounds read high, 0% = protein alone, 100% = glycine-bound protein", "values": [
      {"compound": "COc1ccc2nc(SCC(=O)Nc3c(C)cc(C)cc3C)[nH]c2c1", "Tm shift relative to glycine control": "2.89% (inactive)"},
      {"compound": "NS(=O)(=O)c1ccc(NC(=O)COC(=O)c2c3c(nc4ccccc24)/C(=C\\c2ccc4c(c2)OCO4)CCC3)cc1", "Tm shift relative to glycine control": "38% (active)"},
      {"compound": "CCOc1ccc(NC(=O)c2ccc(NC(=O)CN3C(=O)C(=O)N(CC(C)C)C3=O)cc2)cc1", "Tm shift relative to glycine control": "28.5% (active)"},
      {"compound": "CC(C)N1CCC(N2CCN(Cc3cccnc3)CC2CCO)CC1", "note": "(configuration not stated)", "Tm shift relative to glycine control": "-1.29% (inactive)"},
      {"compound": "COc1ccc(NC(=O)NCCN2CCN(c3ccc(C)cc3)CC2)c(Cl)c1", "Tm shift relative to glycine control": "-3.16% (inactive)"},
      {"compound": "CCCCC(=O)N(c1ccc(OC)cc1)C1C=CS(=O)(=O)C1", "note": "(configuration not stated)", "Tm shift relative to glycine control": "-8.09% (inactive)"},
      {"compound": "O=C(NCCc1c[nH]c2ccccc12)c1cc2ccccc2oc1=O", "Tm shift relative to glycine control": "-6.92% (inactive)"},
      {"compound": "COc1ccc(CN2CC(C(=O)NC3CCCCC3)CC2=O)cc1", "note": "(configuration not stated)", "Tm shift relative to glycine control": "2.45% (inactive)"},
      {"compound": "Cc1ccc2c(=O)cc(C(=O)NCCc3ccc(S(N)(=O)=O)cc3)oc2c1C", "Tm shift relative to glycine control": "10.6% (active)"},
      {"compound": "COc1ccc2[nH]c(C(=O)Nc3ccccc3Cl)cc2c1", "Tm shift relative to glycine control": "1.25% (inactive)"},
      {"compound": "O=C(Nc1cc(C(F)(F)F)ccc1Cl)C(=O)N1CCCCC1", "Tm shift relative to glycine control": "-10.1% (inactive)"},
      {"compound": "O=C(Cc1coc2ccc3ccccc3c12)NCc1cccs1", "Tm shift relative to glycine control": "-3.17% (inactive)"},
      {"compound": "CC(=O)c1sc(N)nc1C", "Tm shift relative to glycine control": "2.68% (inactive)"},
      {"compound": "O=C(COc1cccc(-n2cnnn2)c1)NCCC1=CCCCC1", "Tm shift relative to glycine control": "-4.1% (inactive)"},
      {"compound": "COCCOC(=O)C1=C(C)N=c2s/c(=C\\c3cccs3)c(=O)n2C1c1cccs1", "note": "(configuration not stated)", "Tm shift relative to glycine control": "-1.71% (inactive)"},
      {"compound": "Cc1ccc2oc(=O)c3cnn(CC(=O)N4CCN(c5ccccn5)CC4)c3c2c1", "Tm shift relative to glycine control": "0.6% (inactive)"},
      {"compound": "Cc1ccc(S(=O)(=O)c2ccc(Cl)cc2)cc1S(=O)(=O)NC(C(=O)O)C(C)C", "note": "(configuration not stated)", "Tm shift relative to glycine control": "-2.2% (inactive)"},
      {"compound": "Cc1cc(NC(=O)C(C)SCC(=O)Nc2cccc(S(=O)(=O)N3CCCCCC3)c2)no1", "note": "(configuration not stated)", "Tm shift relative to glycine control": "-1.57% (inactive)"},
      {"compound": "CC(C)(C)NC(=O)COc1ccc(CNc2ccc3[nH]c(=O)[nH]c3c2)cc1", "Tm shift relative to glycine control": "-1.72% (inactive)"},
      {"compound": "Cn1nc(C(F)(F)F)c(C(=O)Nc2cccc(C(F)(F)F)c2)c1SCc1ccc(Cl)cc1", "Tm shift relative to glycine control": "6.13% (inactive)"},
      {"compound": "NS(=O)(=O)c1ccc(CCNC(=S)Nc2ccc(S(N)(=O)=O)cc2)cc1", "Tm shift relative to glycine control": "0.88% (inactive)"},
      {"compound": "O=C(Cn1nnc(-c2ccccc2)n1)N/N=C/c1ccc(-c2ccc(Cl)cc2)o1", "Tm shift relative to glycine control": "384% (active)"},
      {"compound": "CCOC(=O)C1=C(CC)Nc2ccccc2N=C1NC(=O)c1cccc(S(=O)(=O)N2CCCC2)c1", "Tm shift relative to glycine control": "0% (inactive)"},
      {"compound": "Cc1ccc(-c2csc(-c3c[nH]c4ccccc34)n2)cc1", "Tm shift relative to glycine control": "25.6% (active)"},
      {"compound": "CCC(=O)Nc1cc(C(F)(F)F)ccc1N1CCCC1", "Tm shift relative to glycine control": "1.55% (inactive)"},
      {"compound": "CCCCCCCCCCOC(=O)Cn1c(COc2ccc(C)cc2)[n+](C)c2ccccc21", "Tm shift relative to glycine control": "-408% (inactive)"},
      {"compound": "CC(Oc1ccc(-c2ccccc2)c(F)c1)c1ccn(S(=O)(=O)c2cccc3ccccc23)n1", "note": "(configuration not stated)", "Tm shift relative to glycine control": "1.41% (inactive)"},
      {"compound": "CCCOC(=O)c1ccc(N2C(=O)c3ccccc3C2=O)cc1", "Tm shift relative to glycine control": "-1.6% (inactive)"},
      {"compound": "COc1ccc(Oc2cn[nH]c2-c2ccc(OC)cc2O)cc1", "Tm shift relative to glycine control": "17.8% (active)"},
      {"compound": "CC1CCCCN1S(=O)(=O)c1ccc(S(=O)(=O)N(CC(=O)Nc2ccccc2)Cc2cccs2)cc1", "note": "(configuration not stated)", "Tm shift relative to glycine control": "-4.57% (inactive)"},
      {"compound": "Cc1cccc2nc(CNc3ccc(F)cc3)cn12", "Tm shift relative to glycine control": "-1.65% (inactive)"},
      {"compound": "Cc1ccc(NC(=O)COC(=O)CN2CCCCCC2=O)c(C)c1", "Tm shift relative to glycine control": "-0.17% (inactive)"},
      {"compound": "COc1ccc(S(=O)(=O)NCC(c2ccco2)N2CCOCC2)cc1", "note": "(configuration not stated)", "Tm shift relative to glycine control": "0.48% (inactive)"},
      {"compound": "CCOC(=O)c1sc(=NC(=O)c2ccc(Br)cc2)n(C)c1C", "Tm shift relative to glycine control": "-1.61% (inactive)"},
      {"compound": "Cc1cc(O)cc(O)c1C(=O)Cc1cnn(-c2ccccc2)c1", "Tm shift relative to glycine control": "13.1% (active)"},
      {"compound": "Cn1nnnc1SCC(=O)N1CCN(C(c2ccccc2)c2ccccc2)CC1", "Tm shift relative to glycine control": "11% (active)"},
      {"compound": "O=C1c2ccccc2NC(c2ccc(-c3cccc(Cl)c3)o2)N1O", "note": "(configuration not stated)", "Tm shift relative to glycine control": "-0.47% (inactive)"},
      {"compound": "Cc1cc(=O)cc(C)[nH]1", "Tm shift relative to glycine control": "13% (active)"},
      {"compound": "Cc1c(CC(=O)NCCCCCC(=O)O)c(=O)oc2cc3occ(-c4ccccc4)c3cc12", "Tm shift relative to glycine control": "-0.98% (inactive)"},
      {"compound": "CCOC(=O)CNc1nc(Cl)nc(Nc2ccc(OC)cc2OC)n1", "Tm shift relative to glycine control": "13.1% (active)"},
      {"compound": "O=C(CC1(O)C(=O)N(CN2CCOCC2)c2ccccc21)c1ccccc1", "note": "(configuration not stated)", "Tm shift relative to glycine control": "27.8% (active)"},
      {"compound": "COc1ccc(C(=O)NNS(=O)(=O)c2ccc(C)cc2)cc1", "Tm shift relative to glycine control": "9.89% (inactive)"},
      {"compound": "CCN=C1SC(CC(=O)Nc2ccc(C)cc2)C(=O)N1CC", "note": "(configuration not stated)", "Tm shift relative to glycine control": "0.44% (inactive)"},
      {"compound": "COc1ccc(NC(=O)c2ccccc2CC[N+](=O)[O-])cc1", "Tm shift relative to glycine control": "1.34% (inactive)"},
      {"compound": "COc1ccc(S(=O)(=O)N2CCN(C(=O)N(C)C)C2C)cc1", "note": "(configuration not stated)", "Tm shift relative to glycine control": "-2.39% (inactive)"},
      {"compound": "O=C(OC1CCCCC1=O)c1cccc(S(=O)(=O)NCc2ccccc2)c1", "note": "(configuration not stated)", "Tm shift relative to glycine control": "-0.25% (inactive)"},
      {"compound": "COc1cc(CN(C)Cc2nc3cc(C(F)(F)F)ccc3c(=O)[nH]2)ccc1OC(F)F", "Tm shift relative to glycine control": "0.52% (inactive)"},
      {"compound": "O=C(COC(=O)c1ccccc1)Nc1ccccc1Sc1ccccc1", "Tm shift relative to glycine control": "5.64% (inactive)"},
      {"compound": "O=C(NNC(=O)c1ccccc1O)c1ccccc1O", "Tm shift relative to glycine control": "2.79% (inactive)"},
      {"compound": "O=C(Cc1ccc(Cl)c(Cl)c1)Nc1ccc(SC(F)F)cc1", "Tm shift relative to glycine control": "25.9% (active)"},
      {"compound": "COc1ccc(OC)c(-c2csc(NC(=O)C3=NNC(=O)CC3)n2)c1", "Tm shift relative to glycine control": "-2.68% (inactive)"},
      {"compound": "CCN(C(=O)COC(=O)CCOc1cccc(C)c1)c1c(N)n(Cc2ccccc2)c(=O)[nH]c1=O", "Tm shift relative to glycine control": "0.18% (inactive)"},
      {"compound": "O=C(Nc1ccc(-c2csc(Nc3cccc(C(F)(F)F)c3)n2)cc1)c1cccc(C(F)(F)F)c1", "Tm shift relative to glycine control": "25.4% (active)"},
      {"compound": "N#C/C(=C(/O)COC(=O)COc1ccc(Cl)cc1)c1nc2ccccc2[nH]1", "Tm shift relative to glycine control": "7.42% (inactive)"},
      {"compound": "COc1ccc2[nH]cc(CCN3C(=O)c4ccc(C(=O)O)cc4C3=O)c2c1", "Tm shift relative to glycine control": "-2.98% (inactive)"},
      {"compound": "COc1ccc(CCNC(=O)CCCCCNC(=O)N2CCn3c2nc2ccccc23)cc1OC", "Tm shift relative to glycine control": "-1.29% (inactive)"},
      {"compound": "COc1ccc(NC(C(=O)Nc2cccc(C(C)=O)c2)c2ccccc2)cc1", "note": "(configuration not stated)", "Tm shift relative to glycine control": "-15.9% (inactive)"},
      {"compound": "CCOC(=O)C1CCN(C(=O)CN2C(=O)NC(C)(c3ccc4cc(OC)ccc4c3)C2=O)CC1", "note": "(configuration not stated)", "Tm shift relative to glycine control": "0.17% (inactive)"},
      {"compound": "c1cnc(N2CCN(c3ccc4ccccc4n3)CC2)nc1", "Tm shift relative to glycine control": "-1.6% (inactive)"},
      {"compound": "Cc1ccccc1NC(=O)c1cc(S(=O)(=O)Nc2cccc(C(=O)O)c2)ccc1Cl", "Tm shift relative to glycine control": "0% (inactive)"},
      {"compound": "CC12C(=O)N(n3cnnc3)C(=O)C1C1C=CC2C1", "note": "(configuration not stated)", "Tm shift relative to glycine control": "0.47% (inactive)"},
      {"compound": "C=C(C)COc1ccc(-c2ncncc2-c2ccc(OC)cc2)c(O)c1", "Tm shift relative to glycine control": "-1.75% (inactive)"}
    ]}
  ]
}
